Source: the OligoGym collection
Also: reference of the scale not given here.

These sequences were tested against LYPD3 (assay: pooled miR-30 sensor sort-seq; sequence = guide strand). Conditions: shRNA.
In the case of TCTGCTTTCTGCACGCAGCTGT, the sensor-assay potency score (higher = more potent) is reported as 0.703.
Work on TTGCCGTCGAAGCAGCCCTTGT yielded a sensor-assay potency score (higher = more potent) of -1.63.
Work on TTGAGCTTGGCGTTGCAGCGAT yielded a sensor-assay potency score (higher = more potent) of -0.598.
TCATCCTGGACACAGCCCCGGA gave a sensor-assay potency score (higher = more potent) of -1.53.
Work on TCATCTGCTTTCTGCACGCAGC yielded a sensor-assay potency score (higher = more potent) of -1.43.
Sequence TTGTAGACATGATCGCTGGCGT has a sensor-assay potency score (higher = more potent) of -0.346.
Sequence TGCACTCTCATTACCTGCCGGG has a sensor-assay potency score (higher = more potent) of -0.389.
ACTGTCTTCATCTTGTTCGGGG was tested, and the sensor-assay potency score (higher = more potent) was 0.213.
For TCTTGTTCGGGGAGCATCCGTC, the sensor-assay potency score (higher = more potent) was -0.769.

These sequences were tested against LYZL6 in the same assay as above. Conditions: shRNA.
ATAATCGTTGCACCAGTAGTGG gave a sensor-assay potency score (higher = more potent) of -0.825.
Work on TATGTTGAACTTGCTTTCCACA yielded a sensor-assay potency score (higher = more potent) of -1.04.
TTTAGGGCAAGAAAGCTGCTGA was tested, and the sensor-assay potency score (higher = more potent) was -0.16.
Work on TATCTTTGATATGTTGAACTTG yielded a sensor-assay potency score (higher = more potent) of -0.231.
TAATCGTTGCACCAGTAGTGGC showed a sensor-assay potency score (higher = more potent) of -1.43.
For CAGATCTTGACAGTCTACGTGG, the sensor-assay potency score (higher = more potent) was -1.04.
TTTGATATGTTGAACTTGCTTT was tested, and the sensor-assay potency score (higher = more potent) was 0.0932.
Sequence TTGATATGTTGAACTTGCTTTC has a sensor-assay potency score (higher = more potent) of -0.485.
Work on ATCTTTGATATGTTGAACTTGC yielded a sensor-assay potency score (higher = more potent) of -0.0692.
TTGCTTTCCACAAAAGCCAGGC showed a sensor-assay potency score (higher = more potent) of -0.197.
AACAGTGCAACCTCCATTCTAC gave a sensor-assay potency score (higher = more potent) of -0.122.
TCAGCAGATCTTGACAGTCTAC gave a sensor-assay potency score (higher = more potent) of -0.859.

Each sequence was assayed against LZTR1 in the same assay as above. Conditions: shRNA.
In the case of TAACAGGAGAACTGGAACCTGT, the sensor-assay potency score (higher = more potent) is reported as -1.05.
TTGGAGACCTTGGTGAACTGGT gave a sensor-assay potency score (higher = more potent) of 0.248.
With TAGGGTAACAGGAGAACTGGAA the sensor-assay potency score (higher = more potent) was 0.345.
TTCATCTCCAGGTTCTGCTTGC showed a sensor-assay potency score (higher = more potent) of 0.0647.
For TATTTGATCTTGTCGGTGTAGA, the sensor-assay potency score (higher = more potent) was 0.13.
TTTCACATCGAACCGCAGGAGG gave a sensor-assay potency score (higher = more potent) of -1.16.
Sequence TCATTGAGCATGGTCTTCCCAT has a sensor-assay potency score (higher = more potent) of -0.632.
In the case of AATACAAACATCTTGTCCCGGC, the sensor-assay potency score (higher = more potent) is reported as -0.355.
In the case of TACTCGACACTGTCCGAGCAGC, the sensor-assay potency score (higher = more potent) is reported as -1.08.
TTAGGGTAACAGGAGAACTGGA gave a sensor-assay potency score (higher = more potent) of -0.956.
TATGATGTCCAGCAGCAGCTGC was tested, and the sensor-assay potency score (higher = more potent) was -0.965.

The sequences below were run against MACROD1 in the same assay as above. Conditions: shRNA.
For TTCGCCTCCTTCCAGTCGGTGG, the sensor-assay potency score (higher = more potent) was -1.48.
Sequence AACACGCAGATGATCAGCCGGT has a sensor-assay potency score (higher = more potent) of -0.183.
TTGAGCTGCTTGTCCTTTTTAT was tested, and the sensor-assay potency score (higher = more potent) was -0.992.
For TTACAGCTCTGCAGGGTCCGGC, the sensor-assay potency score (higher = more potent) was -1.02.
Work on TCCAGCTTGGTGATGTCGCTGC yielded a sensor-assay potency score (higher = more potent) of -0.0855.
TTTCTCATTGAGCTGCTTGTCC gave a sensor-assay potency score (higher = more potent) of -0.192.
AAGGATTTCGCCTCCTTCCAGT showed a sensor-assay potency score (higher = more potent) of -0.552.
Sequence TCATTGAGCTGCTTGTCCTTTT has a sensor-assay potency score (higher = more potent) of -0.672.
